Measured values as given in PubChem BioAssay (NCI).
The panel holds about 83,000 compounds, 20% with a hit somewhere; the sample as a whole holds those more often.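 The test compound was applied at a single concentration to cells in 96-well plates for 48 hours, and percent growth was recorded.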 Values without a mark were called inactive. Activity calls are given as the source filed them. How the source made its calls: active means growth percent below 10; inactive means the rest.

Legend:
Test in all cases: NCI-60 one-dose screen, 48 h (100 = growth as untreated, 0 = no growth, -100 = all killed)
Conditions in all cases: 10 µM unless noted
SR leukemia = test system: SR leukemia
RPMI-8226 leukemia = test system: RPMI-8226 leukemia
OVCAR-8 ovarian = test system: OVCAR-8 ovarian
OVCAR-5 ovarian = test system: OVCAR-5 ovarian
OVCAR-4 ovarian = test system: OVCAR-4 ovarian
SK-OV-3 ovarian = test system: SK-OV-3 ovarian
IGROV1 ovarian = test system: IGROV1 ovarian
OVCAR-3 ovarian = test system: OVCAR-3 ovarian
HS 578T breast = test system: HS 578T breast
NCI/ADR-RES ovarian = test system: NCI/ADR-RES ovarian
T-47D breast = test system: T-47D breast
BT-549 breast = test system: BT-549 breast
MDA-MB-435 melanoma = test system: MDA-MB-435 melanoma
SW-620 colon = test system: SW-620 colon
MCF7 breast = test system: MCF7 breast
HCT-116 colon = test system: HCT-116 colon
HCC-2998 colon = test system: HCC-2998 colon
KM12 colon = test system: KM12 colon

CCCOc1ccc(/C=N/Nc2cc(C)nc3ccc(Cl)cc23)cc1
growth (SR leukemia): -35.5% (active)
growth (RPMI-8226 leukemia): -20.2% (active)
growth (OVCAR-8 ovarian): -44.6% (active)
growth (OVCAR-5 ovarian): 96.3%
growth (OVCAR-4 ovarian): 48.5%
growth (SK-OV-3 ovarian): 89.1%
growth (IGROV1 ovarian): 42.1%
growth (OVCAR-3 ovarian): -27.5% (active)
growth (HS 578T breast): 89%
growth (NCI/ADR-RES ovarian): 82.4%
growth (T-47D breast): 45.9%
growth (BT-549 breast): 102%
growth (MDA-MB-435 melanoma): -40.4% (active)
growth (SW-620 colon): -75.5% (active)
growth (MCF7 breast): -20.5% (active)
growth (HCT-116 colon): -74.8% (active)
growth (HCC-2998 colon): -39.9% (active)
growth (KM12 colon): 16.5%

O=C(Nc1ccc(-c2ccc3c(c2)NC(=O)/C3=C\c2ccc[nH]2)cc1)NC1CC1
growth (SR leukemia): 34.8%
growth (RPMI-8226 leukemia): 87%
growth (OVCAR-8 ovarian): 109%
growth (OVCAR-5 ovarian): 105%
growth (OVCAR-4 ovarian): 98.3%
growth (SK-OV-3 ovarian): 118%
growth (IGROV1 ovarian): 96.6%
growth (OVCAR-3 ovarian): 107%
growth (HS 578T breast): 97.1%
growth (NCI/ADR-RES ovarian): 105%
growth (T-47D breast): 32.1%
growth (BT-549 breast): 103%
growth (MDA-MB-435 melanoma): 98.6%
growth (SW-620 colon): 103%
growth (MCF7 breast): 15.8%
growth (HCT-116 colon): 96.6%
growth (HCC-2998 colon): 107%
growth (KM12 colon): 19.1%

CC(C)(C)CC(C)(C)n1nnnc1C(NC12CC3CC(CC(C3)C1)C2)c1ccccc1 (centres undefined)
growth (SR leukemia): 80.3%
growth (RPMI-8226 leukemia): 68.8%
growth (OVCAR-8 ovarian): 96%
growth (OVCAR-5 ovarian): 103%
growth (OVCAR-4 ovarian): 88.4%
growth (SK-OV-3 ovarian): 120%
growth (IGROV1 ovarian): 87.1%
growth (OVCAR-3 ovarian): 98.1%
growth (HS 578T breast): 99.9%
growth (NCI/ADR-RES ovarian): 86.1%
growth (T-47D breast): 73.5%
growth (BT-549 breast): 93.2%
growth (MDA-MB-435 melanoma): 98.3%
growth (SW-620 colon): 98.9%
growth (MCF7 breast): 88.9%
growth (HCT-116 colon): 66.8%
growth (HCC-2998 colon): 104%
growth (KM12 colon): 101%

COc1ccc(OC)c(-c2cc(-c3ccc(Cl)cc3)c3c(N)c(C(=O)c4ccc(Cl)cc4)sc3n2)c1
growth (SR leukemia): 101%
growth (RPMI-8226 leukemia): 94.2%
growth (OVCAR-8 ovarian): 104%
growth (OVCAR-5 ovarian): 96.4%
growth (OVCAR-4 ovarian): 93.1%
growth (SK-OV-3 ovarian): 89.8%
growth (IGROV1 ovarian): 92.1%
growth (OVCAR-3 ovarian): 103%
growth (HS 578T breast): 115%
growth (NCI/ADR-RES ovarian): 103%
growth (T-47D breast): 87.2%
growth (BT-549 breast): 84.1%
growth (MDA-MB-435 melanoma): 107%
growth (SW-620 colon): 112%
growth (MCF7 breast): 86.2%
growth (HCT-116 colon): 95.7%
growth (HCC-2998 colon): 100%
growth (KM12 colon): 100%

COc1ccc(-c2nc([C@@H](C)Sc3nc(N)cc(N)n3)c(C)s2)cc1OCCN1CCOCC1
growth (SR leukemia): 97.5%
growth (RPMI-8226 leukemia): 70.3%
growth (OVCAR-8 ovarian): 95.8%
growth (OVCAR-5 ovarian): 121%
growth (OVCAR-4 ovarian): 106%
growth (SK-OV-3 ovarian): 131%
growth (IGROV1 ovarian): 123%
growth (OVCAR-3 ovarian): 102%
growth (HS 578T breast): 94.2%
growth (NCI/ADR-RES ovarian): 101%
growth (T-47D breast): 99.5%
growth (BT-549 breast): 96.1%
growth (MDA-MB-435 melanoma): 110%
growth (SW-620 colon): 107%
growth (MCF7 breast): 101%
growth (HCT-116 colon): 103%
growth (HCC-2998 colon): 83.9%
growth (KM12 colon): 104%

C=C1C(=O)O[C@H]2[C@H]1CC/C(C(=O)NCCCCCNC(=O)/C1=C/CC[C@@]3(C)O[C@H]3[C@H]3OC(=O)C(=C)[C@@H]3CC1)=C\CC[C@@]1(C)O[C@@H]21
growth (SR leukemia): 83.6%
growth (RPMI-8226 leukemia): 95.5%
growth (OVCAR-8 ovarian): 103%
growth (OVCAR-5 ovarian): 93.9%
growth (OVCAR-4 ovarian): 116%
growth (SK-OV-3 ovarian): 120%
growth (IGROV1 ovarian): 101%
growth (OVCAR-3 ovarian): 103%
growth (HS 578T breast): 104%
growth (NCI/ADR-RES ovarian): 103%
growth (T-47D breast): 94.2%
growth (BT-549 breast): 98.2%
growth (MDA-MB-435 melanoma): 105%
growth (SW-620 colon): 101%
growth (MCF7 breast): 88.2%
growth (HCT-116 colon): 87%
growth (HCC-2998 colon): 105%
growth (KM12 colon): 103%

CCCOC(=O)N[C@H]1CCc2cc(OC)c(OC)c(OC)c2-c2ccc(SC)c(=O)cc21
growth (SR leukemia): 4.77% (active)
growth (RPMI-8226 leukemia): 5.39% (active)
growth (OVCAR-8 ovarian): 23.6%
growth (OVCAR-5 ovarian): 33.9%
growth (OVCAR-4 ovarian): 40.5%
growth (SK-OV-3 ovarian): 42.7%
growth (IGROV1 ovarian): 17.5%
growth (OVCAR-3 ovarian): -42.1% (active)
growth (HS 578T breast): 5.68% (active)
growth (NCI/ADR-RES ovarian): 5.94% (active)
growth (T-47D breast): 39.3%
growth (BT-549 breast): 10.2%
growth (MDA-MB-435 melanoma): -40.4% (active)
growth (SW-620 colon): 18.4%
growth (MCF7 breast): 15.6%
growth (HCT-116 colon): 7.65% (active)
growth (HCC-2998 colon): 23%
growth (KM12 colon): -11.3% (active)

COc1cc2nc(-c3ccc(Cl)cc3)cc(OCCCN3CCCCC3)c2cc1OC
growth (SR leukemia): 9.98% (active)
growth (RPMI-8226 leukemia): 21%
growth (OVCAR-8 ovarian): 49.8%
growth (OVCAR-5 ovarian): 49.3%
growth (OVCAR-4 ovarian): 61.7%
growth (SK-OV-3 ovarian): 78.9%
growth (IGROV1 ovarian): 33.2%
growth (OVCAR-3 ovarian): 72%
growth (HS 578T breast): 62.1%
growth (NCI/ADR-RES ovarian): 46.4%
growth (T-47D breast): 35.4%
growth (BT-549 breast): 40.9%
growth (MDA-MB-435 melanoma): -22.5% (active)
growth (SW-620 colon): 40.8%
growth (MCF7 breast): 45.8%
growth (HCT-116 colon): 22.9%
growth (HCC-2998 colon): 67.7%
growth (KM12 colon): 44.6%
